# Source: the supplement of paper PMC11732987, “Enantioselective OTUD7B fragment discovery through chemoproteomics screening and high-throughput optimisation” (Communications Chemistry, 2025)
# Unmarked numbers belong to inactive results.
# What was measured:
# Experiment in all cases: log2 ratio of Biotin-Ahx-Ub-VS probe labelling (fragment/DMSO); higher = less target engagement (more negative = stronger competition), active = hit call of the paper (q ≤ 0.05, log2 ratio ≤ -1)
# Conditions in all cases: compound concentration: 200 uM; treatment time: 3 h
# OTUD6B = target: T1, OTUD6B (UniProt Q8N6M0)
# T1 sequence (whole entry): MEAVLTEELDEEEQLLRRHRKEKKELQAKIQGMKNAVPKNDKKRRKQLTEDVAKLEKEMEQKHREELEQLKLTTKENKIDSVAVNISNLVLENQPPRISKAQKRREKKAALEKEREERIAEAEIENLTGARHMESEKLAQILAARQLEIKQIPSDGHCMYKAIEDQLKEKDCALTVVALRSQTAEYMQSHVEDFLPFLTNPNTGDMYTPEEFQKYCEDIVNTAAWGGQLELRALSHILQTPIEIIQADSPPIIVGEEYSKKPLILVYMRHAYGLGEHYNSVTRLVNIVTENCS
# Procedure, shortened: (§1)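 Global-median-normalised Spectronaut label-free quantities were compared by unpaired t-test, and values are average log2 ratios of fragment over vehicle. Only proteins with ≥2 unique peptides were used. HEK293T lysate (495 µg per sample) was treated in triplicate with fragment at 200 µM or vehicle for 3 h and then with Biotin-Ahx-Ub-VS at 0.5 µM final for 1 h. Labelled DUBs were then NeutrAvidin-enriched, digested with LysC and trypsin, and run by diaPASEF LC-MS/MS.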
# OTUD7B = target: T2, OTUD7B (UniProt Q6GQQ9)
# T2 sequence (whole entry): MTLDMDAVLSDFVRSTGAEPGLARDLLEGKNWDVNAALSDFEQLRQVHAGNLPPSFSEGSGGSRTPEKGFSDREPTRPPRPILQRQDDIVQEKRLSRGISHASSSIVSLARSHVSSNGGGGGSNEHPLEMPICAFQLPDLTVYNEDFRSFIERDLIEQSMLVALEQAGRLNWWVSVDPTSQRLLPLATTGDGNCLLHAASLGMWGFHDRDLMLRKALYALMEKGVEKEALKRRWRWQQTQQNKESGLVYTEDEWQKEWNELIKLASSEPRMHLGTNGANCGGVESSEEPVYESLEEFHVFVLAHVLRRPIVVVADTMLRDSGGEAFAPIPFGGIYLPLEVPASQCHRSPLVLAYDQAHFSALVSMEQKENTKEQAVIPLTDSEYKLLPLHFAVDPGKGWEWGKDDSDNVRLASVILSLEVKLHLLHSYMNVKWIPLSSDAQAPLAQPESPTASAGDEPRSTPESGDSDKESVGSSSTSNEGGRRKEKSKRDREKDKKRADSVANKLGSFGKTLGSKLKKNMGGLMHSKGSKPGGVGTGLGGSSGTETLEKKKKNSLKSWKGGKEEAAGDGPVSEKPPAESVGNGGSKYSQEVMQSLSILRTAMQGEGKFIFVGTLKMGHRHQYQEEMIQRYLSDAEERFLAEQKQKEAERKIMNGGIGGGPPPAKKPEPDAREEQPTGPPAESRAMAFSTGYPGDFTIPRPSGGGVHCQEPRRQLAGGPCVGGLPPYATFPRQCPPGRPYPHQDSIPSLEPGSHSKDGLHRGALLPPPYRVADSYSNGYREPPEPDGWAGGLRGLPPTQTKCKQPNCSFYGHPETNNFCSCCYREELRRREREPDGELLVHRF
# Procedure, shortened: as §1
# PRPF8 = PRPF8 (UniProt Q6P2Q9)
# Procedure, shortened: as §1
# PSMD7 = target: T3, PSMD7 (UniProt P51665)
# T3 sequence (whole entry): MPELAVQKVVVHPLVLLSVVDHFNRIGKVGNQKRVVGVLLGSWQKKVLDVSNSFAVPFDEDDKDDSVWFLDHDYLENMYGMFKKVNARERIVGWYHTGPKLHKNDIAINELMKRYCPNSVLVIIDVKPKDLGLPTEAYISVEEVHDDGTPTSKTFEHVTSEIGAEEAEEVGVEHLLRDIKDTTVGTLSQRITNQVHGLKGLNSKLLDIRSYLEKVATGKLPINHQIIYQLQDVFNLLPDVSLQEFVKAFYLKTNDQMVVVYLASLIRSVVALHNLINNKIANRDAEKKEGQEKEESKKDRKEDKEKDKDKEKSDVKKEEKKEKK
# Procedure, shortened: as §1
# UCHL1 = UCHL1 (UniProt P09936)
# Procedure, shortened: as §1
# UCHL3 = target: T4, UCHL3 (UniProt P15374)
# T4 sequence (whole entry): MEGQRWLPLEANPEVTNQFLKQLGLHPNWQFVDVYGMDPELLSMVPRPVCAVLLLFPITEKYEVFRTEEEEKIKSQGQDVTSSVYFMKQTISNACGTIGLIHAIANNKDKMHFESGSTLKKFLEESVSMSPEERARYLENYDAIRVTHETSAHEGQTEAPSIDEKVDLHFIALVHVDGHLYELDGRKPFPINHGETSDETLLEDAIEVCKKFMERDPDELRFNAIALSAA
# Procedure, shortened: as §1
# UCHL5 = target: T5, UCHL5 (UniProt Q9Y5K5)
# T5 sequence (whole entry): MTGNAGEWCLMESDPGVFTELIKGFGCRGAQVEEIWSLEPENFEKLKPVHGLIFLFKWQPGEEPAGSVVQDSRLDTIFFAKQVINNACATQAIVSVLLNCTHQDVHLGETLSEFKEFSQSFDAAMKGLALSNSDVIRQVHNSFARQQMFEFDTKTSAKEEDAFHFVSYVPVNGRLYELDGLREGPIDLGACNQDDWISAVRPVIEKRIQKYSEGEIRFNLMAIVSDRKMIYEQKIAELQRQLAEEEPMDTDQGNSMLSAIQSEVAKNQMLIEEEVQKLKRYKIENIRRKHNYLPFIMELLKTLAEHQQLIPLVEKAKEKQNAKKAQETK
# Procedure, shortened: as §1
# USP10 = USP10 (UniProt Q14694)
# Procedure, shortened: as §1
# USP15 = target: T6, USP15 (UniProt Q9Y4E8)
# T6 sequence (whole entry): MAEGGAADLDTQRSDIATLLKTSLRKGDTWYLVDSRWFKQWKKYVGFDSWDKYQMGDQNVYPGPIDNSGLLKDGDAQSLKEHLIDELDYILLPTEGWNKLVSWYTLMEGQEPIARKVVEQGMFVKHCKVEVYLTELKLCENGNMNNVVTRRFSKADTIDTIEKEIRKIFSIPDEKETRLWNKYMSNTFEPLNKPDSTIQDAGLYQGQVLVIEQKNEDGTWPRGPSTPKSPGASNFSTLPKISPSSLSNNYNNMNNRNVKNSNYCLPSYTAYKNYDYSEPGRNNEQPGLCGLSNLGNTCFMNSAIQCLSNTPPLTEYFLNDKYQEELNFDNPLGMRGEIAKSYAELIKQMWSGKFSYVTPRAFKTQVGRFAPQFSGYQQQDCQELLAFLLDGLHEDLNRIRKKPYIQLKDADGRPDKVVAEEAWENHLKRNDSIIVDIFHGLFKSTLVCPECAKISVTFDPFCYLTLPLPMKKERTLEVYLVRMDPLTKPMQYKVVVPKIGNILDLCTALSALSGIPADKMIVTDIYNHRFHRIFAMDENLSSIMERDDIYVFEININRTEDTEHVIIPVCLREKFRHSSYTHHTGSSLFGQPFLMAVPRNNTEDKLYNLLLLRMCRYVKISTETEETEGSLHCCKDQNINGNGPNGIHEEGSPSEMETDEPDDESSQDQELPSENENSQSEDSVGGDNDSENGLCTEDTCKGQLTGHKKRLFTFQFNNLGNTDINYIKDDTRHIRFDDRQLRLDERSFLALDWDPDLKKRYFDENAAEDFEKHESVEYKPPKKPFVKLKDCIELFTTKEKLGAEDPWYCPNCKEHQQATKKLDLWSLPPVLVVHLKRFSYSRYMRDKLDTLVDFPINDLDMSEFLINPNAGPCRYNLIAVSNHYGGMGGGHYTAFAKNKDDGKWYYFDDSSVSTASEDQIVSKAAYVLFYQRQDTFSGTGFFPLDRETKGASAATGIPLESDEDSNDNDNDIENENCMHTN
# Procedure, shortened: as §1
# Sequence of UCHL1 (P09936 whole entry, looked up): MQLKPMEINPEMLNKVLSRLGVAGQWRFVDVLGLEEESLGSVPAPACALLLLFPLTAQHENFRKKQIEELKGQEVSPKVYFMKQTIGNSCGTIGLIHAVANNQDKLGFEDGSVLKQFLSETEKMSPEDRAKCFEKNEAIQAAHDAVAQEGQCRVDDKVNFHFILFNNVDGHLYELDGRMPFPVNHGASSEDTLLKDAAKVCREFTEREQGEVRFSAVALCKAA
# Sequence of USP10 (Q14694 whole entry): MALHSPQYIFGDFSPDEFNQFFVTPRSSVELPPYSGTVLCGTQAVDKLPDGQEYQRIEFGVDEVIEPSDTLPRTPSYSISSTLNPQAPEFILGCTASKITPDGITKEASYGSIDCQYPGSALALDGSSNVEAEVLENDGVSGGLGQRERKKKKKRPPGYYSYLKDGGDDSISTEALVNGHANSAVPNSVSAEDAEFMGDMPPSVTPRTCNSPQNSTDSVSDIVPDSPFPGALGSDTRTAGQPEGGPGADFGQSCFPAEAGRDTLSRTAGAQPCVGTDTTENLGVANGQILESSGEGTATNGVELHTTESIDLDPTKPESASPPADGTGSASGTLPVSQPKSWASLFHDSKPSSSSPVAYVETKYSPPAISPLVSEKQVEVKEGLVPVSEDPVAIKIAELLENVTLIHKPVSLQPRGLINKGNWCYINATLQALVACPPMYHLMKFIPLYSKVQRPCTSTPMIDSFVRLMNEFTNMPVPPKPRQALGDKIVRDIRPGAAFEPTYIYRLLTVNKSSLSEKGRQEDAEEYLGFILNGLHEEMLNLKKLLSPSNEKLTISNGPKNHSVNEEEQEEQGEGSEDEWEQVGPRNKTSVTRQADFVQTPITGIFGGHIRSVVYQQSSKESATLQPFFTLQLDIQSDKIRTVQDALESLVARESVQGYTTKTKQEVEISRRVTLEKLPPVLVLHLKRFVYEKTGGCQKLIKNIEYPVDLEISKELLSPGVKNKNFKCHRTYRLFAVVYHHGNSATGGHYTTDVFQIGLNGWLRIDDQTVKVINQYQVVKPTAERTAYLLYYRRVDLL
structure (smiles),measurement,setting,value
Cl.O=C(CCl)N1CCCC(c2ncc[nH]2)C1 (centres undefined),log2 ratio of Biotin-Ahx-Ub-VS probe labelling,OTUD6B,-0.0792
same,log2 ratio of Biotin-Ahx-Ub-VS probe labelling,OTUD7B,-0.245
same,log2 ratio of Biotin-Ahx-Ub-VS probe labelling,PRPF8,-0.138
same,log2 ratio of Biotin-Ahx-Ub-VS probe labelling,PSMD7,-0.217
same,log2 ratio of Biotin-Ahx-Ub-VS probe labelling,UCHL1,-1.49 (active)
same,log2 ratio of Biotin-Ahx-Ub-VS probe labelling,UCHL3,0.271
same,log2 ratio of Biotin-Ahx-Ub-VS probe labelling,UCHL5,-0.164
same,log2 ratio of Biotin-Ahx-Ub-VS probe labelling,USP10,-0.028
same,log2 ratio of Biotin-Ahx-Ub-VS probe labelling,USP15,-0.0525
